The values below come from the supplement of paper PMC6279402.

This experiment deals with A549. The experiment can be described thus: relative viability (normalised to negative control = 1, bortezomib = 0) (fraction); higher = less cytotoxic. Particulars: inflammatory serum-free RHB-A with cytokines + LPS, 5 d + 24 h CellTiter-Blue. Here is the method:
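A549 KRAS-mutant NSCLC cells, pre-treated 5 µM GSK126 or vehicle (DMSO), were seeded at 250 cells/well in 384-well plates in serum-free RHB-A medium with inflammatory cytokines/LPS and treated with Selleck kinase inhibitor and NCI oncology compounds at 30 or 300 nM in triplicate, refreshed at 48 h. Viability was read by CellTiter-Blue after 5 d plus 24 h and normalised per plate with cellHTS2 (mean of bortezomib positive control = 0, mean of negative control = 1).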

Where [1] appears, read: compound 30 nM, GSK126 pretreatment: 5 uM GSK126.
Setting [2] is: compound 30 nM, GSK126 pretreatment: none (vehicle).
Where [3] appears, read: compound 300 nM, GSK126 pretreatment: 5 uM GSK126.
Where [4] appears, read: compound 300 nM, GSK126 pretreatment: none (vehicle).

Molecules are shown by their SMILES. Counter-ions that a name gives are not always drawn. ± gives the standard deviation of the averaged measurements.

As to `O=C(O)C(=O)O.[NH-][C@@H]1CCCC[C@H]1[NH-].[Pt+2]` [Oxaliplatin], the relative viability under setting [1] was determined as 0.792 ± 0.077, the relative viability under setting [2] amounted to 0.782 ± 0.1, the relative viability under setting [3] came out at 0.79 ± 0.088 and the relative viability under setting [4] is 0.796 ± 0.037.
Take `N#C/C(=C/c1ccc(O)c(O)c1)C(=O)NCc1ccccc1` [AG-490; Tyrphostin AG 490]: the relative viability reads like this: under setting [1], 0.914 ± 0.15; under setting [2], 0.861 ± 0.1; under setting [3], 0.879 ± 0.15; under setting [4], 0.873 ± 0.11.
On the same counts, the results for `COc1ccc2c3n(c(=NC(=O)c4cccnc4)nc2c1OC)CCN3` are 0.7 ± 0.049, 0.75 ± 0.044, 0.578 ± 0.14 and 0.735 ± 0.031.
On the same counts, the results for `Nc1ncnc2c1c(-c1cnc3[nH]ccc3c1)nn2C1CCCC1` are 0.767 ± 0.06, 0.797 ± 0.071, 0.494 ± 0.039 and 0.533 ± 0.069.
On the same counts, the results for `O=NN(CCCl)C(=O)NCCCl` [Carmustine] are 0.852 ± 0.1, 0.858 ± 0.13, 0.894 ± 0.046 and 0.955 ± 0.072.
`NC(N)=NC(N)=NCCc1ccccc1` [Phenformin hydrochloride]: the relative viability was determined as 0.897 ± 0.13 under setting [1], 0.864 ± 0.068 under setting [2], 0.955 ± 0.058 under setting [3] and 0.966 ± 0.13 under setting [4].
In the same order, the values of `CC1(C)CNc2cc(NC(=O)c3cccnc3NCc3ccncc3)ccc21` [Motesanib Diphosphate] are 0.917 ± 0.035, 0.864 ± 0.062, 0.937 ± 0.14 and 0.918 ± 0.06.
As to `N#CC(=C(/N)Sc1ccccc1N)/C(C#N)=C(/N)Sc1ccccc1N`, the relative viability under setting [1] was 0.835 ± 0.084, the relative viability under setting [2] was determined as 0.825 ± 0.11, the relative viability under setting [3] is 0.61 ± 0.084 and the relative viability under setting [4] was 0.684 ± 0.12.
For the compound `S=C(NCc1ccc2c(c1)OCO2)N1CCN(c2ncnc3c2oc2ccccc23)CC1` [Amuvatinib (MP-470); MP-470], the relative viability is 0.861 ± 0.067 under setting [1], 0.848 ± 0.057 under setting [2], 0.917 ± 0.15 under setting [3] and 1.07 ± 0.072 under setting [4].
Consider `COC(=O)Nc1ccc(-c2nc(N3CCOCC3)c3cnn(C4CCN(C(=O)OC)CC4)c3n2)cc1`, for which the relative viability amounted to 0.691 ± 0.035 under setting [1], 0.715 ± 0.019 under setting [2], 0.489 ± 0.036 under setting [3] and 0.588 ± 0.04 under setting [4].
